# Laboratory results reported in ChEMBL document CHEMBL3988442, “University of Dundee, Small-Polar-MMV Screening Library” (2021).
# The whole screen tested about 53,000 compounds, of which about 900 (1.7%) showed an effect of 50% or more. What follows is part of a selection rich in strong results, with near analogues and random picks from the rest.
# System: Mycobacterium tuberculosis
# Experiment: Cornell - Phenotypic assay to identify agents that inhibit growth of Mycobacterium tuberculosis
# Assay type: functional
# Set-up: scale not given: direction of the effect not stated beside the values
# Conditions: 10 mM as filed; unlikely as a test dose
row,Compound,Percent Effect [%]
1,COC(=O)c1ccc(C(=O)NCc2ccc(Br)cc2)cn1,95.13
2,COCCN1CCO[C@H]2CN(Cc3cc[nH]n3)C[C@H]21.O=C(O)C(F)(F)F.O=C(O)C(F)(F)F,-6.862
3,O=C(O)C(F)(F)F.O=C(O)C(F)(F)F.c1nc(CN2CCC3(CC2)COCCN3CC2CC2)c[nH]1,14.15
4,CCCC1c2cccn2CCN1C(=O)Cn1cnc2sc(C)cc2c1=O (stereo not given),53.74
5,Cc1nn(C)cc1S(=O)(=O)N[C@@H]1CC[C@@H](n2ccnc2C)[C@@H]1O,-21.64
6,O=C(CC1CC1)N1CCC2(CC1)CN(Cc1cccnc1)C(=O)CO2.O=C(O)C(F)(F)F,2.615
7,CN(C)[C@@H]1CN(C(=O)c2cc3cccc(F)c3[nH]2)C[C@H]1O,57.85
8,CC(C)c1ccc(C#N)c(N2CC(C)(C)[C@@](C)(O)C2)n1,23.89
9,Cc1cccc(NC(=O)c2csc(NCC(C)C)n2)n1,22.32
10,CN1CCN(c2nsc(-c3cccnc3)c2C#N)CC1,-23.91
11,Cn1cc(C2CCCN2C(=O)c2cn(-c3ccccc3)nn2)cn1 (stereo not given),-26.03
12,CC(C)c1cc(NC(=O)c2ccc(NC3CC3)nc2)[nH]n1,-6.556
13,COc1cc(CN2CCCC2)ccc1OC12CCCN(CC1)C2 (stereo not given),6.74
14,COc1ccc(-c2cc(C3CCCNC3)ccn2)cc1.Cl (stereo not given),13.34
15,CC1CCC(NS(=O)(=O)CC(=O)NC2(C(N)=O)CCCC2)CC1 (stereo not given),-11.11
16,CC(NC(=O)OC(C)(C)C)c1nnc(S(=O)(=O)Cc2ccc(Cl)cc2)o1 (stereo not given),103.3
17,COC(=O)C(c1cc(F)ccc1F)N(C)C(=O)c1ccccn1 (stereo not given),0.1474
18,COCCN1CCC(CNC(=O)c2ccnc(-n3ccnc3)c2)CC1,-23.45
19,O=C(Nc1cccnc1-n1cc(Br)cn1)C1CCCC1,-1.816
20,Cc1csc(Nc2cc(C3CN(c4ccncn4)C3)nc(C)n2)n1,23.54
21,C=C/C=c1\c(=C/C)oc2c(NCc3ccccc3)ncnc12,8.559
22,CCNC(=O)[C@@H]1CN(Cc2ccccc2)C[C@H]1C(=O)c1ccc(F)cc1,56.73
23,CN1CCN(C)C(CNC(=O)N(C)Cc2ccc(Cl)c(F)c2)C1 (stereo not given),12.24
24,CN1CCCc2cc(-c3cncn3CCNC3CCS(=O)(=O)C3)ccc21.Cl (stereo not given),6.115
25,Cn1cc(CN2CC[C@H](O)[C@@H](n3ccc(=O)[nH]c3=O)CC2)cn1,-40.44

row,Compound,Percent Effect [%]
1,COc1ccc(-c2cc(C(=O)NCCC(C)C)n(C)n2)cc1,20.81
2,CCC1CCCCN1C(=O)Cn1nc(-c2ccc(C)s2)cc(N)c1=O (stereo not given),45.47
3,Cc1nccn1CCCn1cncc1-c1ccc2c(c1)CCC(C)N2C.Cl (stereo not given),54.25
4,CC(=O)NCc1cc2n(n1)CCN(Cc1cccc(Cl)c1Cl)C2,13.71
5,CS(=O)(=O)c1cccc(OCC(=O)N2CCCC2c2ccc[nH]2)c1 (stereo not given),58.54
6,CC(C)c1ncc(CN2CCOC(C(=O)Nc3ccccc3)C2)cn1 (stereo not given),-3.657
7,Cc1cc(CN(C)Cc2csc(-c3ccc(C(C)C)cc3)n2)no1,47.23
8,Cc1nc(C)n(CCC(=O)NCC2CCCOC2)n1 (stereo not given),20.26
9,Cc1cnc(N2C(=O)CSC2c2ccccc2)s1 (stereo not given),7.465
10,COCC1CCN(c2nc(C(C)(C)C)nc3c2cnn3C)C1 (stereo not given),57.26
11,O=C(O)C(F)(F)F.O=C(c1ccc(F)cc1)N1C[C@@H]2CCN(c3cccnc3)C[C@@H]2C1,-2.234
12,Fc1ccc(C(NCc2nnc(-c3ccco3)o2)C2CCC2)cc1 (stereo not given),56.57
13,CCCC(=O)N1CCOC2(COCCN(CC(=O)NC)C2)C1.O=C(O)C(F)(F)F (stereo not given),6.771
14,CCN(CC)C(=O)c1cc(C2(C)CCN(C(C)=O)CC2)nc(C)n1,3.743
15,CCc1ncc2c(n1)CN(Cc1nc(-c3cccs3)no1)CC2,23.26
16,O=C(c1cc(-c2ccco2)cs1)N1CCOCC1,26.26
17,O=C(c1cc(C2CC2)[nH]n1)N1CCN(Cc2ccncc2)CC1,8.467
18,COc1ccc(CN2CCC3(CCCN(C)C3=O)C2)c(Cl)c1OC (stereo not given),41.14
19,CC(C)=CCN1CCC2(CC1)CC(=O)N(Cc1cc(F)cc(F)c1)C2,20.01
20,COc1ccc(C2SCC(=O)Nc3n[nH]cc32)c(OC)c1OC (stereo not given),-14.08
21,C[C@H](NC(=O)OC(C)(C)C)c1nnc(S(=O)(=O)Cc2cccc(F)c2)o1,-26.24
22,COc1ccc(-c2nc(CNCCn3cccn3)cs2)cc1,49.39
23,CNc1[nH]nc(N)c1C(=O)Nc1ccccc1,-18.4
24,COc1ccc(SCC2CNc3nc4ccccc4c(=O)n32)cc1 (stereo not given),44.86
25,CCC/N=c1/c(NC(=O)NCCCOC)c(O)oc2ccccc12,-33.59

row,Compound,Percent Effect [%]
1,Cc1cnn(C2CN(Cc3nc(-c4cccnc4)no3)C2)c1,3.209
2,O=C(Nc1ccc(OCc2cccc(F)c2)c(F)c1)C1COCCO1 (stereo not given),18.87
3,COc1ccccc1CN(CCCn1ccnc1)CC1CCOC1.O=C(O)CC(O)(CC(=O)O)C(=O)O (stereo not given),1.044
4,CCN1CCCc2cc(CN3CCc4c(nc(C)[nH]c4=O)C3)ccc21,3.807
5,COCCN(C)C[C@@H]1CN(C(=O)c2ccc(OC)c(F)c2)C[C@@H]1CO,3.272
6,Br.CCOc1ccc(N(CC(=O)c2ccccc2)C2=NCCCCC2)cc1,104.2
7,COc1ccc(NC(=O)CNc2ccc(Br)cc2F)cc1,107.2
8,CCCc1cncnc1N1CCC(NCc2ccncc2)CC1,-49.68
9,Cc1cc(S(=O)(=O)N2CCCc3cc(Br)ccc32)sc1C(=O)O,32.41
10,CC(C)c1nc(CNc2ccc(N3CCC(CO)CC3)cn2)cs1,20.33
11,CCOC(=O)CC(c1ccc(OC)c(OC)c1)c1c(O)n[nH]c1C (stereo not given),17.75
12,Cc1nc(Nc2cnccn2)cc(C2CCN(CCO)C2)n1.O=CO (stereo not given),-24.26
13,CN1CCN(C(=O)CCn2nnc3ccccc32)CC(C(N)=O)C1 (stereo not given),53.1
14,Cc1cccc(NC2CCN(C(=O)Nc3cc(C)on3)CC2)n1,-41.3
15,O=C(c1cnc(O)c(Cl)c1)N1CCCC(c2nccs2)C1 (stereo not given),-10.54
16,COc1ccnc(N2CCN(C(=O)N3CCOCC3)CC2)n1,-8.776
17,Cc1ccc(C(=O)N2CC(=O)N(Cc3ccco3)CC(O)C2)cc1 (stereo not given),7.151
18,c1cncc(-c2nc3c(c(NCC4(c5ccncc5)CC4)n2)CCC3)c1,21.3
19,COCCNC(=O)c1c(-n2cnnn2)sc2c1CCCC2,24.57
20,O=C(c1ccoc1)N1CCCn2cnc(COCC3CC3)c2C1,7.498
21,CN(C)CCN1CC(C(=O)N(C)Cc2cc3cc(F)ccc3[nH]2)CC1=O (stereo not given),29.76
22,Cc1[nH]/c(=N\C(=O)c2csc(NC3CC3)n2)sc1C,53.16
23,Cc1cc(N2CCC(O)(CN(C)C(=O)CCN)C2)c2cnccc2n1 (stereo not given),27.99
24,c1ccc2sc(N3CCC4(CCCN4Cc4ncc[nH]4)CC3)nc2c1,60.65
25,Cc1cc(NC2CCN(c3ccc(F)cc3)CC2)n2nc(C)cc2n1,39.2

row,Compound,Percent Effect [%]
1,Cc1cnc(N2CCOC3(CCCN(C(=O)C(C)C)C3)C2)nc1 (stereo not given),8.771
2,Cc1cc(-n2cncn2)n2ncnc2n1,64.26
3,O=C(NCCCN1CCCCC1)c1ccc(-n2ccc3ccccc32)s1,59.15
4,O=C(NS(=O)(=O)c1cccnc1)C1CC(c2ccccc2)=NO1 (stereo not given),35.93
5,O=C(Nc1nc2c(s1)CN(S(=O)(=O)C1CC1)CC2)c1cccc(Cl)c1,52.55
6,COC(=O)C(NC(=O)COC1CCCCC1)c1ccccc1 (stereo not given),43.33
7,O=C(NCC(O)c1ccoc1)Nc1c(F)cccc1F (stereo not given),6.365
8,O=C(CCc1nnc(-c2ccsc2)o1)NCC1CCN(C2CC2)C1 (stereo not given),-9.076
9,Cn1ccc2ccc(C(=O)NC3CCOC(C)(C)C3)cc21 (stereo not given),33.83
10,COc1cc(C(=O)N2CC(Oc3ccccc3Cl)C2)ccn1,25.67
11,Cn1cc(NC(=O)N2CCC(NS(C)(=O)=O)CC2)ccc1=O,73.41
12,CCC(C)(C)n1nnnc1C(c1cccs1)N1CCc2ccccc2C1 (stereo not given),77.94
13,CCn1ccc(-c2cc(NCCCOc3cccc(C)c3)nc(C)n2)n1,27.92
14,O=C(Cc1cccnc1)N1CCCC(n2cncn2)C1 (stereo not given),-17.88
15,CCOCCC(=O)Nc1cccc(Oc2ccccn2)c1,-2.089
16,CCc1cnc(CN(C)C2CCN(CC3CCN(C(C)=O)CC3)C2)o1 (stereo not given),6.622
17,Cc1nn(C)cc1NC(=O)CC1CCN(CCc2ccccc2)CC1,6.464
18,CN(C)CCN1C(=O)CCC12CCCN(C(=O)c1ccncc1F)C2.O=C(O)C(F)(F)F (stereo not given),-23.79
19,Cc1ccc(-c2nc(CCNC(=O)NCC(C)(C)C(N)=O)co2)cc1,-1.516
20,Cc1cnc(-c2nc(O)c3c(n2)CN(C(=O)CC2CCCC2)CC3)cn1,2.725
21,Cc1ccc(OCc2nc(CNCCn3cccn3)cs2)cc1,44.09
22,Cc1noc(NC(=O)c2ccc(C)c(F)c2)n1,108.6
23,COc1c(Br)c(C(=O)NC2CC2)nn1C,20.51
24,CCc1ccc(-c2cn3c(C(=O)NCC(C)C(=O)NC)csc3n2)cc1 (stereo not given),9.06
25,NC(=O)CCNCc1c(Cl)cccc1N1CCCC1,-9.412
